High-throughput results deposited in PubChem BioAssay by several laboratories.
tim23-1 inh: growth inhibitors of tim23-1 mutant yeast; S. cerevisiae tim23-1 growth, BacTiter-Glo luminescence, 24 h; inhibition, % at 20 µM; 1.3% of 330,000 active;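 active = growth inhibition of the mutant yeast at or above 50%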;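 note: temperature-sensitive mutant grown at 25 °C; plate controls were DMSO-treated mutant yeast for no effect and medium wells lacking yeast for full effect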
tim10-1 inh: growth inhibitors of tim10-1 mutant yeast. S. cerevisiae tim10-1 ts strain growth, BacTiter-Glo, 24 h. inhibition, % at 20 µM. 2.2% of 330,000 active;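 active = inhibition of at least 40%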;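 note: mutant grown at 25 °C; 0% = DMSO wells with yeast and 100% = wells holding no yeast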
ATG4B inh: inhibitors of human ATG4B cysteine protease | Q9Y4P1 | ATG4B cleavage of LC3-PLA2, NBD-HPC fluorescence, 1 h | inhibition, % at 8.33 µM | 0.51% of 340,000 active | AID 504462; in the data active = inhibition above about 40%
Target sequence (Q9Y4P1 whole entry, looked up): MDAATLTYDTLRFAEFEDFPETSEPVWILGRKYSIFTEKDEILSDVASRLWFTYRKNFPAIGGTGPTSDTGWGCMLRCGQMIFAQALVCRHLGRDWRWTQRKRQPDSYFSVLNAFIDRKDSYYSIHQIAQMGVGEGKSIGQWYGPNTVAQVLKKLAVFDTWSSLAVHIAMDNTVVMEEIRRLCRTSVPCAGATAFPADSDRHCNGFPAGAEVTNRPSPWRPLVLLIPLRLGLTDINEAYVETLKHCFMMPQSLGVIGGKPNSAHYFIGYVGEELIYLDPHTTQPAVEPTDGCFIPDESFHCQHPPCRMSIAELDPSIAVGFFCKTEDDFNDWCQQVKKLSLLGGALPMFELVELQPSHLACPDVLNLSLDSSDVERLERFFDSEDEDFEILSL
TIM10 inh: TIM10 yeast growth inhibition; S. cerevisiae TIM10 strain growth, BacTiter-Glo luminescence, 24 h; inhibition, % at 10 µM; 1.4% of 330,000 active; AID 463195;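 active = inhibition of 40% or more at the single tested concentration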;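 note: wild-type TIM10 isogenic control strain grown at permissive 25 °C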
SKKanGAS inh: inhibitors of SKKanGAS S. pyogenes growth in kanamycin (SK-promoter or general growth effect); inhibition, % at 7.5 µM; BacTiter-Glo, 6 h; 1.3% of 300,000 active; AID 1662;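 active = mean replicate score, as percent of positive control median, at least 50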;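 note: strain carries kanamycin resistance gene driven by streptokinase promoter and grows in 40 µg/ml kanamycin; loss of luminescence reflects streptokinase promoter inhibition or plain growth inhibition; 0% = median of DMSO wells and 100% = positive control at its reference dose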
PfHsp90 set2: growth inhibition of yeast expressing Plasmodium Hsp90 | inhibition, % at 9.4 µM | S. cerevisiae expressing PfHsp90, BacTiter-Glo ATP, 48 h; yeast lacking PDR1 and PDR3 efflux regulators | 0.32% of 310,000 active;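 active = every replicate shows inhibition above about 80%, whatever the replicate mean, limit read from the data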;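 note: 0% = DMSO neutral controls and 100% = 20 µM radicicol positive controls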
tim10-1 conf: confirmation of tim10-1 mutant yeast growth inhibitors; shares compounds with tim10-1 inh; S. cerevisiae tim10-1 ts strain growth, BacTiter-Glo, 24 h; inhibition, % at 20 µM; 56% of 7,400 active; AID 463213;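 active = inhibition of yeast growth at or above a set limit in either of two repeat tests at 20 µM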;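 note: tim10-1 mutant grown at permissive 25 °C to find synthetic lethal compounds; 0% = DMSO yeast wells and 100% = medium wells without yeast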
TIM10 conf: confirmation of TIM10 yeast growth inhibitors | shares compounds with TIM10 inh | S. cerevisiae tim10 strain growth, BacTiter-Glo luminescence, 24 h | inhibition, % at 10 µM | 63% of 4,600 active | AID 463215;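 active = inhibition of yeast growth at or above a set limit in either of two replicates at 10 µM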;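 note: this counterscreen used the strain with wild-type TIM10; 0% = yeast with DMSO and 100% = medium wells lacking yeast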
The depositor's hits bear a star. Only some compounds are listed: those with a hit (about 4.7% of all), similar ones and a draw of the others.

Results for N=c1c2c(-c3ccccc3)c(-c3ccccc3)n(Cc3ccccc3)c2ncn1CCO ?
tim23-1 inh: 32.3; tim10-1 inh: 46.8*; ATG4B inh: 3.0; TIM10 inh: 47.8*; SKKanGAS inh: -6.3; PfHsp90 set2: -9.1; tim10-1 conf: 36.3*; TIM10 conf: 29.4

What do the screens show for `O=C(Nc1cc(C(F)(F)F)ccc1Cl)C(Sc1ccccn1)c1ccccc1` (stereo not given)?
tim23-1 inh: 15.8; tim10-1 inh: 10.1; ATG4B inh: 0.9; TIM10 inh: 11.3; SKKanGAS inh: 2.4; PfHsp90 set2: 5.7

What do the screens show for `COc1cc(/C=C2/C(C)=C(C#N)c3nc(N)c(C#N)c(C)c32)ccc1OCC(=O)O`?
tim23-1 inh: 43.1; tim10-1 inh: 40.9*; ATG4B inh: 5.0; TIM10 inh: 41.7*; SKKanGAS inh: 1.8; PfHsp90 set2: -9.0; tim10-1 conf: 23.3; TIM10 conf: 32.2*

How did CCN(CC)CCn1c2ccccc2c2cnc(N)c(C#N)c21 do in these assays?
tim23-1 inh: 41.3; tim10-1 inh: 67.1*; ATG4B inh: 8.7; TIM10 inh: 85.9*; SKKanGAS inh: 17.7; PfHsp90 set2: -44.9; tim10-1 conf: 72.8*; TIM10 conf: 85.5*

What do the screens show for `FC(F)(F)c1cc(-c2ccc(Cl)cc2)nc2ncnn12`?
tim23-1 inh: 25.0; tim10-1 inh: 15.0; ATG4B inh: -7.7; TIM10 inh: -3.5; SKKanGAS inh: -3.4; PfHsp90 set2: 3.0

How did O=C(COC(=O)/C=C/c1ccccc1)NCCNC(=O)COC(=O)/C=C/c1ccccc1 do in these assays?
tim23-1 inh: 15.9; tim10-1 inh: 12.4; ATG4B inh: -4.5; TIM10 inh: 7.7; SKKanGAS inh: 0.3; PfHsp90 set2: -9.1

Results for O=C(/C=C/c1cccc([N+](=O)[O-])c1)n1cnc2ccccc21 ?
tim23-1 inh: 47.5; tim10-1 inh: 46.2*; ATG4B inh: 14.1; TIM10 inh: 45.1*; SKKanGAS inh: -1.3; PfHsp90 set2: 14.0; tim10-1 conf: 42.9*; TIM10 conf: 38.8*

Results for Cc1nn(C(C)(C)C)c(OC(=O)c2cccs2)c1Sc1ccccc1 ?
tim23-1 inh: 28.3; tim10-1 inh: 25.5; ATG4B inh: 16.7; TIM10 inh: 16.5; SKKanGAS inh: 5.8; PfHsp90 set2: -4.4

Results for Cc1cc(C)cc(C(=O)NC(=S)Nc2ccc3c(c2)OCCO3)c1 ?
tim23-1 inh: 19.0; tim10-1 inh: 21.4; ATG4B inh: -4.3; TIM10 inh: -8.3; SKKanGAS inh: -5.1; PfHsp90 set2: 9.0

Results for Oc1ccc(C(=S)N2CCN(c3cccc(Cl)c3)CC2)cc1 ?
tim23-1 inh: 25.4; tim10-1 inh: 40.9*; ATG4B inh: -12.2; TIM10 inh: 54.1*; PfHsp90 set2: -4.2; tim10-1 conf: 52.8*; TIM10 conf: 48.0*

Results for CNS(=O)(=O)c1cccc(C(=O)OCC(=O)c2ccc(S(=O)(=O)N3CCCCC3)cc2)c1 ?
tim23-1 inh: -3.3; tim10-1 inh: 7.4; ATG4B inh: -10.9; TIM10 inh: -0.5; SKKanGAS inh: -6.6; PfHsp90 set2: -14.1

What do the screens show for `O=C(CNC(=O)c1ccc(Br)o1)Nc1ccncc1`?
tim23-1 inh: 2.4; tim10-1 inh: 2.4; ATG4B inh: 11.4; TIM10 inh: -2.2; SKKanGAS inh: -15.9

How did CC1Cc2ccccc2N1C(=S)NC(=O)c1ccc(Cl)cc1Cl (stereo not given) do in these assays?
tim23-1 inh: 44.9; tim10-1 inh: 44.0*; ATG4B inh: 2.0; TIM10 inh: 49.9*; SKKanGAS inh: 61.0*; PfHsp90 set2: -5.1; tim10-1 conf: 45.5*; TIM10 conf: -7.3

How did O=C(O)c1coc2ccccc12 do in these assays?
tim23-1 inh: -6.9; tim10-1 inh: -5.8; ATG4B inh: -5.3; TIM10 inh: -3.6; SKKanGAS inh: -3.5

How did CCC(=O)Nc1cccc(C(=O)/C=C/c2ccc(F)cc2)c1 do in these assays?
tim23-1 inh: 32.1; tim10-1 inh: 47.6*; ATG4B inh: -7.2; TIM10 inh: 46.9*; SKKanGAS inh: -12.8; PfHsp90 set2: 6.9; tim10-1 conf: 42.8*; TIM10 conf: 22.1
